Measurements taken from PubChem BioAssay (NCATS).
Inconclusive results are not listed. Activity calls are given as the source filed them. Calls come from the whole dose curve; as a rule, active = well fitted curve in the direction sought with a large enough effect; inconclusive = small, poorly fitted or top-dose-only effect, or another doubt; inactive = no such curve, though single readings can be large; an effect the other way counts as inactive or inconclusive.

Experiments:
MCC-13 = assay: qHTS assay to identify novel small-molecules to repurpose for Merkel cell carcinoma treatment (AID 1296009); settings: MCC and control cell lines, CellTiter-Glo viability, 72 h; series mostly up to 46 µM; note: nearly all actives have a fitted effect of over 60% in size
Method in brief: (§1)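 Cell viability, measured as CellTiter-Glo luminescence, was normalized between DMSO and no-cell wells. The cells had been exposed to 8- or 11-point compound dilutions for 72 hr at 37 degree celsius.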

MCC-26 = assay: as above; settings: MCC and control cell lines, CellTiter-Glo viability, 72 h; series mostly up to 46 µM
Method in brief: as §1

MKL-1 = assay: as above; settings: MCC and control cell lines, CellTiter-Glo viability, 72 h; series mostly up to 46 µM
Method in brief: as §1

MKL-2 = assay: as above; settings: MCC and control cell lines, CellTiter-Glo viability, 72 h; series mostly up to 46 µM
Method in brief: as §1

UISO = assay: as above; settings: MCC and control cell lines, CellTiter-Glo viability, 72 h; series mostly up to 46 µM
Method in brief: as §1

WaGa = assay: as above; settings: MCC and control cell lines, CellTiter-Glo viability, 72 h; series mostly up to 46 µM
Method in brief: as §1

C33A = assay: Primary qHTS to identify gynecologic anti-cancer compounds using libraries of approved drugs and bioactive compounds (AID 1345084); settings: Gynecologic cancer cell panel viability, ATPlite luminescence, 48 h; series mostly up to 57.5 µM; note: nearly all actives have a fitted effect of over 55% in size
Method in brief: (§2)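 Cells, 1,000 per well, were allowed to settle for 16 h at 37 C before compound addition. Five concentrations were tested for 48 h, and viability was read by ATPlite luminescence after 15 min at room temperature.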

CASKI = assay: as above; settings: Gynecologic cancer cell panel viability, ATPlite luminescence, 48 h; series mostly up to 57.5 µM
Method in brief: as §2

Es-2 = assay: as above; settings: Gynecologic cancer cell panel viability, ATPlite luminescence, 48 h; series mostly up to 57.5 µM
Method in brief: as §2

HeLa = assay: as above; settings: Gynecologic cancer cell panel viability, ATPlite luminescence, 48 h; series mostly up to 57.5 µM
Method in brief: as §2

Hek293T = assay: as above; settings: Gynecologic cancer cell panel viability, ATPlite luminescence, 48 h, control line for the selectivity index; series mostly up to 57.5 µM
Method in brief: as §2

JEG-3 = assay: as above; settings: Gynecologic cancer cell panel viability, ATPlite luminescence, 48 h; series mostly up to 57.5 µM
Method in brief: as §2

OV90 = assay: as above; settings: Gynecologic cancer cell panel viability, ATPlite luminescence, 48 h; series mostly up to 57.5 µM
Method in brief: as §2

PA-1 = assay: as above; settings: Gynecologic cancer cell panel viability, ATPlite luminescence, 48 h; series mostly up to 57.5 µM
Method in brief: as §2

SKOV3 = assay: as above; settings: Gynecologic cancer cell panel viability, ATPlite luminescence, 48 h; series mostly up to 57.5 µM
Method in brief: as §2

Tov-21-G = assay: as above; settings: Gynecologic cancer cell panel viability, ATPlite luminescence, 48 h; series mostly up to 57.5 µM
Method in brief: as §2

Tov112D = assay: as above; settings: Gynecologic cancer cell panel viability, ATPlite luminescence, 48 h; series mostly up to 57.5 µM
Method in brief: as §2

NIH3T3 = assay: qHTS assay to identify novel small-molecules to repurpose for Merkel cell carcinoma treatment (AID 1296009); settings: MCC and control cell lines, CellTiter-Glo viability, 72 h; at 44.8 µM (top of the series) unless noted; note: nearly all actives have a fitted effect of over 60% in size
Method in brief: as §1

CAOV3 = assay: Primary qHTS to identify gynecologic anti-cancer compounds using libraries of approved drugs and bioactive compounds (AID 1345084); settings: Gynecologic cancer cell panel viability, ATPlite luminescence, 48 h; series mostly up to 57.5 µM; note: nearly all actives have a fitted effect of over 55% in size
Method in brief: as §2

Measured: Potency

C/C(=C(\CCO)SS/C(CCO)=C(\C)N(C=O)Cc1cnc(C)nc1N)N(C=O)Cc1cnc(C)nc1N
not listed: NIH3T3 | CAOV3
inactive: all other assays above

O=C(O)c1ccccc1OP(=O)(O)O
not listed: MCC-26 | NIH3T3 | CAOV3
inactive: all other assays above

CCCCC1(COC(=O)CCC(=O)O)C(=O)N(c2ccccc2)N(c2ccccc2)C1=O
not listed: MCC-26
inactive: all other assays above

C=CCOc1ccccc1OCC(O)CNC(C)C (stereo unspecified)
not listed: MCC-26 | NIH3T3
inactive: all other assays above

Cc1cccc(Nc2ccccc2C(=O)O)c1C
not listed: NIH3T3 | CAOV3
inactive: all other assays above

CNc1c2c(nn1C)CCCC2
not listed: NIH3T3 | CAOV3
inactive: all other assays above

COC(=O)c1ccc(O)cc1
not listed: MCC-26
inactive: all other assays above

C[C@@H](c1ncncc1F)C(O)(Cn1cncn1)c1ccc(F)cc1F (stereo partly specified)
not listed: OV90 | NIH3T3 | CAOV3
inactive: all other assays above

Cc1c(Cn2ccnc2)c2ccccc2n1CCC(=O)O
not listed: SKOV3 | NIH3T3 | CAOV3
inactive: all other assays above

CC[N+](C)(CC)CCOC(=O)C1c2ccccc2Oc2ccccc21
not listed: SKOV3 | NIH3T3 | CAOV3
inactive: all other assays above

CC[C@H](C)[C@H](N)C(=O)O
not listed: MCC-26 | NIH3T3
inactive: all other assays above

CC1CCc2cc(F)cc3c(=O)c(C(=O)O)cn1c23 (stereo unspecified)
not listed: SKOV3 | NIH3T3 | CAOV3
inactive: all other assays above
